# Results published in PubChem BioAssay AID720519 (National Center for Advancing Translational Sciences (NCATS), 2013).
# Results filed as inconclusive are left out. Activity calls are given as the source filed them. The call rests on the fitted dose curve; in most records, active means well fitted activation curve with a large enough effect; inconclusive means small, poorly fitted or top-dose-only effect; inactive means flat fitted curve, though single readings scatter.
# Experiment: qHTS for Inhibitors of Cell Surface uPA Generation: Confirmatory Assay for Cherry-picked Compounds; on inhibition: 0% is about no effect
# Conditions: cell surface uPA activity generation, qHTS confirmation; series mostly up to 115 µM; inhibition: at the top concentration
# Description: The overall objective of this project is to perform a quantitative high throughput screen (qHTS) to identify novel compounds that inhibit the generation of cell surface urokinase activity. The urokinase plasminogen activator (uPA) is one of the two primary endogenous systems that mediate plasminogen activation into plasmin. Members of this system, including uPA and its receptor (uPAR), are overexpressed in several malignant tumors. This system plays a major role in adhesion, migration, invasion and metastasis of cancer cells. Small molecule inhibitors of the uPA system will serve as probes to understand the molecular mechanisms of the uPA cascade and better understanding the micro-environmental circumstances that facilitate the activation of plasminogen by uPA, and finally may provide novel candidate agents for anticancer drug therapy.
# […] […] Upon inhibition of the uPA activation cascade, the subsequent cell surface uPA activity-dependent translocation of LF into the cytoplasm is inhibited. ATP-Lite is used to measure intracellular ATP concentrations (measure cell viability) which remain increased if LF entry into the cytoplasm is inhibited. This validation assay was performed using a small set of cherry picked compounds. Activation of cell viability (increase in luminescence signal) due to inhibition of the cell surface uPA generation is the desired outcome of this assay.
# NIH Chemical Genomics Center [NCGC]
# NIH Molecular Libraries Probe Centers Network [MLPCN]
# Assay Submitter (PI): Thomas Bugge, National Institute of Dental and Craniofacial Research, NIH
# Cultured RAW 264.7 were dispensed into 1536-well clear bottom, white walled tissue culture plates at a density of 4000 cells/well and were incubated overnight (12-16 h) at 37 C in a 5% CO2 incubator. Serially diluted compounds (1:5 dilution) in 23 nl DMSO were added to cells (0.0024 uM to 3.83 uM final concentration). […] Compound and reagent-treated plates were incubated for 24 h at 37 C in a 5% CO2 incubator. Three microliter of PerkinElmer ATPlite was then added to each well and luminescence was detected using the PerkinElmer ViewLux plate reader for a 5 sec exposure.
# Potency means the concentration at half of the fitted maximal effect.
SMILES,inhibition,Potency
CC1(c2cccc([N+](=O)[O-])c2)CC(C)(C)N(C(=O)c2ccccc2)c2ccccc21 (stereo not given),-2% (inactive),–
O=C(N/C(=C\c1cccc([N+](=O)[O-])c1)C(=O)N1CCOCC1)c1ccc([N+](=O)[O-])cc1,-0.71% (inactive),–
Cc1cc(OC(C)C(=O)NCc2ccccn2)c2c(C)cc(=O)oc2c1 (stereo not given),3.43% (inactive),–
CCOCc1nnc(NC(=O)C2CCN(C(=O)C3CC(=O)N(c4ccc(C)cc4)C3)CC2)s1 (stereo not given),-1.89% (inactive),–
C=CCOC(=O)C1=C(C)NC(C)=C(C(=O)OCC=C)C1c1cn(-c2ccccc2)nc1-c1ccco1,2.24% (inactive),–
CCc1ccccc1N1C(=O)CC(Sc2nccc(C)n2)C1=O (stereo not given),0.764% (inactive),–
O=[N+]([O-])c1cccc2c(N3CCOCC3)ccnc12,-3.53% (inactive),–
C[C@@]12C(=O)N(CC3CCCO3)CC(=O)N1[C@H]1c3cc(Cl)ccc3OC[C@@H]1[C@@H]2c1ccccc1 (stereo not given in full),-2.79% (inactive),–
CC1CN(C(=O)CCC(=O)NCc2ccccc2)c2ccccc2S1 (stereo not given),0.274% (inactive),–
CCOc1ccc(C(=O)NCCO)cc1,-1.33% (inactive),–
O=C(COC(=O)C1CC2C=CC1C2)NCc1ccccc1Cl (stereo not given),1.24% (inactive),–
O=C1CCCC/C1=C\Nc1ccc(S(=O)(=O)Nc2cnc3ccccc3n2)cc1,-1.58% (inactive),–
COc1ccc(N2CCN(C(=O)COc3ccc4c(C)c(C)c(=O)oc4c3C)CC2)cc1,-1.45% (inactive),–
CCC(C)Sc1nnc(NS(=O)(=O)Cc2ccccc2)s1 (stereo not given),-3.03% (inactive),–
COc1ccc(C(=O)NCCOC(C)C)cc1OC1CCN(C(C)=O)CC1,-0.274% (inactive),–
Cc1oc2c(Cl)c(Cl)c(O)c(CN(C)C)c2c1C(=O)c1ccc(Cl)cc1,4.02% (inactive),–
COC(=O)Cc1c(C)c2ccc(OCC(=O)N3CCCC(C)C3)c(C)c2oc1=O (stereo not given),-2.44% (inactive),–
Cc1ccc(NC(=O)c2ccc(=O)[nH]n2)cc1S(=O)(=O)Nc1ccccc1Cl,1.5% (inactive),–
Cc1cc2[nH]c(=O)c(=O)[nH]c2cc1S(=O)(=O)NC1CCC(C)CC1 (stereo not given),-1.26% (inactive),–
Cc1cccn2c(CNCC(C)Oc3cccnc3)c(C(=O)N3CCOCC3)nc12 (stereo not given),-1.92% (inactive),–

SMILES,inhibition,Potency
O=C(CSc1ccc(Cl)cc1)Nc1ccc(C2SCCS2)cc1,0.585% (inactive),–
COc1cccc(NC(=O)CSc2nc3ncc(Br)cc3[nH]2)c1,-0.495% (inactive),–
Clc1ccc(C2=NN=C3COc4ccccc4N3C2)cc1,-2.4% (inactive),–
CCOC(=O)Cc1csc(NC(=O)Nc2cccc(OC)c2)n1,1.72% (inactive),–
CCc1ccc(N2CC(C(=O)Nc3ccc4c(c3)OCO4)CC2=O)cc1 (stereo not given),1.98% (inactive),–
COc1ccc(C(=O)CC(=O)C(=O)Nc2ccccc2)cc1,-3.21% (inactive),–
CCC1(CC)NC(=O)N(CC(=O)OCC(=O)c2cc(C)c(C)cc2C)C1=O,-1.52% (inactive),–
Cc1cc(-c2ccccc2)nc(N/N=C/c2ccc(N(C)C)cc2)n1,-2.59% (inactive),–
C=CC1=C(C(=O)O)N2C(=O)[C@@H](NC(=O)/C(=N\O)c3csc(N)n3)[C@H]2SC1 (stereo in doubt),1.1% (inactive),–
O=C(NCCc1cn2ccsc2n1)c1cccs1,-1.44% (inactive),–
COc1cc(NC(=O)COC(=O)c2cc(S(=O)(=O)N3CCCCC3)ccc2Cl)c(C)cc1[N+](=O)[O-],0.838% (inactive),–
CC(C)CNC(=O)COC(=O)CCC(=O)c1cccs1,-0.888% (inactive),–
O=C(C1CCCCN1S(=O)(=O)c1ccc(F)cc1)N1CCN(c2ccccc2F)CC1 (stereo not given),0.855% (inactive),–
Cc1cccc(C(=O)NCC(=O)OCC(=O)NC2CCCCCCC2)c1,1.31% (inactive),–
Cc1c(NC(=O)C(C)OC(=O)CCC2CCCC2)c(=O)n(-c2ccccc2)n1C (stereo not given),0.008% (inactive),–
O=[N+]([O-])c1ccccc1C=NNC(=S)NN=Cc1ccccc1[N+](=O)[O-],-2.73% (inactive),–
CCOCCCn1c(SCC(=O)Nc2cc(OC)ccc2OC)nc2ccccc2c1=O,-3.62% (inactive),–
COc1cc(NC(=O)CSc2nnc3ccc(-c4ccncc4)nn23)cc(OC)c1,1.04% (inactive),–
Cc1ccc(Nc2cc(C)c3ccc(O)cc3n2)cc1C,–,6.56 µM (active)
N/C(=N/OC(=O)c1ccccc1F)c1nonc1N,-2.61% (inactive),–
